About 83,000 compounds went through this panel and 20% of them were active in at least one assay; those are over-represented in the sample as a whole.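 48-hour exposure, single concentration, 96-well plates; percent growth endpoint where 0 means no net growth. Active: below 10.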 Unmarked numbers belong to inactive results. The source made the active and inactive calls.

These results are taken from PubChem BioAssay (NCI).

One test concerns DU-145 prostate. Nature of the test: NCI-60 one-dose screen, 48 h (100 = growth as untreated, 0 = no growth, -100 = all killed). Conditions: 10 µM unless noted.
For the molecule `COc1ccc(Cn2cc3c(c2-c2ccccc2)CCc2cnoc2-3)cc1OC`, the growth was 21.3%. The same measure, in the same setting: the value for `CC1(C)Oc2cc3oc(=O)ccc3cc2C[C@@H]1OCCOS(=O)(=O)c1ccc(C#N)cc1` was 103%. Same read-out and setting: the value for `c1ccc(-c2cn3ccnc3c(-c3ccc4ncn(C5CCCCC5)c4c3)n2)cc1` was 70.7%. As for `COC(=O)/C=C/c1cc(O)c2oc(-c3ccc(O)c(O)c3)c(C(=O)OC)c2c1`, the growth is 17.5%. Same read-out and setting: in the case of `CC1=C[C@@H]2c3c(c(O)c(O)c4oc5cc(O)cc(O)c5c(=O)c34)[C@@H](c3cc(O)c(O)c4oc5cc(O)cc(O)c5c(=O)c34)[C@@H]2C(C)(C)C1` it was 20.7%; in that of `COc1ccc(C(=O)CN2C(=O)NC(c3ccccc3)(c3ccccc3)C2=O)cc1`, 116%; in that of `NNC(=S)N1N=C(c2cc3ccccc3o2)CC1c1c[nH]c2ccccc12` (stereo unspecified), 50.9%.

Consider `Cc1c(C(N)=O)sc2c1c(=O)n(Cc1ccccc1)c1nnc(S(C)(=O)=O)n21`, for which the growth was 101%.

For the molecule `CCOC(=O)C1=NN(c2ccccc2)C2=NC(=O)/C(=C\c3cn(-c4ccccc4)nc3-c3cc4ccccc4o3)C(=O)N12`, the growth was 109%. Same read-out and setting: in the case of `CCCCN(CCCC)CC(O)CN(CC)CC` (stereo unspecified) it was 113%; in that of `CC(C)OC(=O)[C@H](C)N[P@@](=O)(OC[C@@]1(C)O[C@@H](n2cc(F)c(N)nc2=O)C[C@@H]1O[P@](=O)(N[C@@H](C)C(=O)OC(C)C)Oc1ccccc1)Oc1ccccc1`, 103%; in that of `COc1ccc(Cn2cc3c(c2)-c2oncc2CC3)cc1OC`, 10.3%. The same measure, in the same setting: the value for `COc1ccc(Cn2cc3c(c2-c2ccc(OC)cc2)CCc2cnoc2-3)cc1` was 10.5%; that for `COc1ccc2oc(=O)cc(CN3C(=O)S/C(=C\c4ccc(Cl)cc4)C3=O)c2c1` was 96.5%; that for `CCNc1nnc(COc2ccc(CNC(=O)CCCC/C=C/C(C)C)cc2OC)o1` was 109%. With `CC([C@H]1CC=C2C3CCC4=C[C@@H](N(C)C)CC[C@]4(C)C3CC[C@@]21C)N(C)C` (stereo partly specified), the growth was 57%.

In the case of `CCS(=O)(=O)OCCO[C@H]1Cc2cc3ccc(=O)oc3cc2OC1(C)C`, the growth was 103%. Same read-out and setting: the value for `CC1(C)NCCC[C@]2(C)[C@H]3CC=C4[C@@H]5C[C@](C)(COC(=O)c6ccccc6C(=O)O)CC[C@]5(C)CC[C@@]4(C)[C@]3(C)CC[C@@H]12` was 79.3%; that for `O=C1c2ccccc2CCc2ccccc21` was 104%.

Turning to `O=C(/C=C/c1c[nH]c2ccccc12)c1cc2ccccc2o1`, the growth is 95.6%.

On to `N#Cc1ccc(NC2c3ccccc3CC2O)cc1` (stereo unspecified), for which the growth was 110%. Regarding `C=CCN(C)C`, the growth is 119%. For the molecule `CC[C@@H](C)/C=C(C)/C=C/C(=O)c1c(O)c(-c2ccc(OC(=O)[C@@]34CC[C@@](C)(C(=O)O3)C4(C)C)cc2)cn(O)c1=O`, the growth is 10.8%. Still for that read-out and setting: the value for `Cc1c(CN(C)C)cc(C(C)C)cc1C(C)C` was 113%; that for `CC1(c2ccc(Br)cc2)NC(=O)NC1=O` (stereo unspecified) was 111%.

As for `Oc1ccc2ccccc2c1/C=N\Nc1ccccn1`, the growth is 4.84% (active). Still for that read-out and setting: the value for `C=C(C)[C@@H]1CC[C@]2(COC(=O)c3ccccc3C(=O)O)CC[C@]3(C)[C@H](CC[C@@H]4[C@@]5(C)CCCNC(C)(C)[C@@H]5CC[C@]43C)[C@@H]12` was 65.9%; that for `COC1=C(OC)C(=O)c2ccccc2C1=O` was 112%. As to `COC(=O)Nc1nc2ccc(C(=O)c3ccccc3N(C)C3COC3)cc2[nH]1`, the growth is 33.7%. Same read-out and setting: the value for `C[C@@H](c1ccc2c(c1)[nH]c1ccc(Cl)cc12)c1nc2ccc(Cl)cc2[nH]1` was 90.7%; that for `O=c1oc2ccc3ccccc3c2cc1-c1ccnc2[nH]c(=S)[nH]c(=O)c12` was 106%; that for `O=S(=O)(Cc1cccc2c(CS(=O)(=O)c3ccc(Cl)cc3)cccc12)c1ccc(Cl)cc1` was 91.2%.

Consider `COc1ccc(CN2C(=O)/C(=C\C(=O)c3ccc(OCCN4CCCC4)cc3)c3ccccc32)cc1`, for which the growth is 71.9%.

As to `Cc1cc(CSc2ccc(Cl)cc2)ccc1N`, the growth was 88.5%.

Another test has as its system K-562 leukemia. The description is as above. Particulars: 10 µM unless noted.
Take `COc1ccc(Cn2cc3c(c2-c2ccccc2)CCc2cnoc2-3)cc1OC`: the growth was 14.1%. Still for that read-out and setting: in the case of `c1ccc(-c2cn3ccnc3c(-c3ccc4ncn(C5CCCCC5)c4c3)n2)cc1` it was 29.4%; in that of `NNC(=S)N1N=C(c2cc3ccccc3o2)CC1c1c[nH]c2ccccc12` (stereo unspecified), 9.64% (active); in that of `CCOC(=O)C1=NN(c2ccccc2)C2=NC(=O)/C(=C\c3cn(-c4ccccc4)nc3-c3cc4ccccc4o3)C(=O)N12`, 74.9%. For `CCCCN(CCCC)CC(O)CN(CC)CC` (stereo unspecified), the growth is 92.4%. Still for that read-out and setting: in the case of `COc1ccc(Cn2cc3c(c2)-c2oncc2CC3)cc1OC` it was 16.9%; in that of `COc1ccc(Cn2cc3c(c2-c2ccc(OC)cc2)CCc2cnoc2-3)cc1`, 14.7%. Regarding `COc1ccc2oc(=O)cc(CN3C(=O)S/C(=C\c4ccc(Cl)cc4)C3=O)c2c1`, the growth was 64.1%. As to `COc1cc(-c2nc(/C=C3/C(=O)Nc4ccccc43)c3ccccn23)cc(OC)c1OC`, the growth is 52.2%. On to `CCNc1nnc(COc2ccc(CNC(=O)CCCC/C=C/C(C)C)cc2OC)o1`, for which the growth is 91.6%. On the same count and under the same terms, the value for `O=C(/C=C/c1c[nH]c2ccccc12)c1cc2ccccc2o1` was 37.2%; that for `CCCCCCCCCCCCCCCCC(=O)O.CCCCCCCCCCCCCCCCCC(=O)O.CCCCCCCCCCCCCCCCCC(=O)O.CCCCCCCCCCCCCCCCCC(=O)O.CCCCCCCCCCCCCCCCCC(=O)O.CO[CH-]OC12COC1CC(O)C1(C)C(O)C(OC(C)O)C3=C(C)C(OC(=O)C(O)C([NH-])c4ccccc4)CC(O)(C(OC(=O)c4ccccc4)C21)C3(C)C.[Cu+].[Zn].[Zn].[Zn].[Zn].[Zn]` (stereo unspecified) was 8.31% (active); that for `N#Cc1ccc(NC2c3ccccc3CC2O)cc1` (stereo unspecified) was 90.4%. For the molecule `Cc1ccc(C(=O)NN)cc1`, the growth is 91.6%. The same measure, in the same setting: the value for `Oc1ccc2ccccc2c1/C=N\Nc1ccccn1` was 16.1%; that for `CCCCCC(=C/c1ccccc1)/C=N/N=C(N)N` was 5.26% (active). Take `O=C1C(Cl)=C(SC2=NCCN2)C(=O)c2ccccc21`: the growth is 65%.

As to `C[C@@H](c1ccc2c(c1)[nH]c1ccc(Cl)cc12)c1nc2ccc(Cl)cc2[nH]1`, the growth was 52.6%. As to `O=c1oc2ccc3ccccc3c2cc1-c1ccnc2[nH]c(=S)[nH]c(=O)c12`, the growth was 93.4%. On the same count and under the same terms, the value for `O=S(=O)(Cc1cccc2c(CS(=O)(=O)c3ccc(Cl)cc3)cccc12)c1ccc(Cl)cc1` was 83.2%.

As to `COc1ccc(CN2C(=O)/C(=C\C(=O)c3ccc(OCCN4CCCC4)cc3)c3ccccc32)cc1`, the growth is -25.9% (active). Same read-out and setting: in the case of `Cc1cc(CSc2ccc(Cl)cc2)ccc1N` it was 99.6%.
